# Active and inactive are the calls of the source. How the calls were made is not given here. Residues, ends and D or L forms follow the SMILES beside them.
# Test system: Aerobactin synthetase IucA (Klebsiella pneumoniae hvKP1)
# Experiment: Biochemical IucA enzyme inhibition primary screen of the Spectrum library (AID 1346200);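 further: 100% = wells without compound and 0% = wells lacking enzyme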
# Conditions: malachite green pyrophosphate, A620, at 8 µM, stronger effect = lower value
row,SMILES,activity remaining
1,NC1=NCCN1CC(=O)O,112% (inactive)
2,OC[C@H]1O[C@@H](O[C@H]2[C@H](O)[C@@H](O)[C@@H](O)O[C@@H]2CO)[C@H](O)[C@@H](O)[C@@H]1O,107% (inactive)
3,CC1NC(=O)NC1=O (stereo not given),97.3% (inactive)
4,C[C@]12CCc3occc3C1CC[C@@]13C[C@@H](CCC12)[C@@](O)(CO)C3 (stereo not given in full),93.4% (inactive)
5,CN(C(=O)CN(CCO)CC(=O)N(C)C(C)(C)Cc1ccccc1)C(C)(C)Cc1ccccc1,101% (inactive)
6,C=C[C@@](C)(O)CCC1C(=C)CCC2[C@@](C)(CO)CCC[C@]12C (stereo not given in full),117% (inactive)
7,Nc1ncnc2c1ncn2C1O[C@H](COP(=O)(O)O)[C@@H](O)[C@H]1O (stereo not given in full),98% (inactive)
8,CC(=O)[C@H]1CCC2C3CCC4=CC(=O)CC[C@]4(C)C3CC[C@@]21C (stereo not given in full),106% (inactive)
9,O=C1O[C@H](C(O)CO)C(O)=C1O (stereo not given in full),92.2% (inactive)
10,O[C@H]1[C@H](O)[C@@H](O)C2OC[C@H]1O2,119% (inactive)
11,CC(=O)O[C@H]1CC[C@@]2(C)C(=CCC3C2CC[C@@]2(C)C3CC[C@@H]2C(C)CCCC(C)C)C1 (stereo not given in full),124% (inactive)
12,CCN(CC)C(=O)N1CCN(C)CC1,118% (inactive)
13,O=c1[nH]cnc2nc[nH]c12,89.8% (inactive)
14,O=C(Oc1cccc2cccnc12)c1ccccc1,92.9% (inactive)
15,CC[C@H]1OC(=O)[C@H](C)[C@@H](O[C@H]2C[C@@](C)(OC)[C@@H](O)[C@H](C)O2)[C@H](C)[C@@H](O[C@@H]2O[C@H](C)C[C@H](N(C)C)[C@H]2O)[C@](C)(O)C[C@@H](C)[C@@H]2N[C@@H](COCCOC)O[C@H]([C@H]2C)[C@]1(C)O,117% (inactive)
16,CC(=O)O[C@H]1[C@@H]2[C@@H](OC(=O)Cc3ccccc3)[C@@H](C)C[C@]2(OC(C)=O)C(=O)/C(C)=C/[C@H]2[C@H](CC[C@@]13CO3)C2(C)C,103% (inactive)
17,COc1ccc(-c2coc3cc(OC)cc(OC)c3c2=O)cc1,103% (inactive)
18,Cc1c(Nc2ncccc2C(=O)O)cccc1C(F)(F)F,117% (inactive)
19,COC(=O)[C@H](Cc1ccccc1)NC(=O)[C@@H](N)CC(=O)O (H-Asp-Phe-OMe),104% (inactive)
20,Cc1ccnc(NS(=O)(=O)c2ccc(N)cc2)n1,122% (inactive)

row,SMILES,activity remaining
1,CCCCCC(=O)O[C@]1(C(C)=O)CCC2C3CCC4=CC(=O)CC[C@]4(C)C3CC[C@@]21C (stereo not given in full),109% (inactive)
2,COc1cc(NS(=O)(=O)c2ccc(N)cc2)ncn1,92.3% (inactive)
3,O=C(CCBr)N1CCN(C(=O)CCBr)CC1,107% (inactive)
4,Nc1ncnc2nc[nH]c12,105% (inactive)
5,COc1ccc(C(=O)c2ccccc2)c(O)c1,116% (inactive)
6,O=c1cc(-c2cccc(O)c2)oc2ccc(O)cc12,101% (inactive)
7,O=C(O)c1c2ccccc2cc2ccccc12,116% (inactive)
8,COC(=O)CCC(C)[C@H]1CCC2C3C(C[C@H](O)[C@@]21C)[C@@]1(C)CC[C@@H](O)C[C@H]1C[C@H]3O (stereo not given in full),105% (inactive)
9,O=c1ccc2ccccc2o1,124% (inactive)
10,CC1(C)O[C@@H]2CC3C4C[C@H](F)C5=CC(=O)C=CC5(C)C4C(O)CC3(C)[C@]2(C(=O)CO)O1 (stereo not given in full),111% (inactive)
11,NCCCC[C@H](N[C@@H](CCc1ccccc1)C(=O)O)C(=O)N1CCC[C@H]1C(=O)O,114% (inactive)
12,O=C(O)[C@H](O)[C@@](O)(Cc1ccc(O)cc1)C(=O)O,103% (inactive)
13,CN1C(CC(=O)c2ccccc2)CCCC1CC(O)c1ccccc1 (stereo not given),108% (inactive)
14,CC1(C)O[C@@H]2CC3C4C[C@H](F)C5=CC(=O)C=C[C@]5(C)[C@@]4(F)[C@@H](O)C[C@]3(C)[C@]2(C(=O)CO)O1 (stereo not given in full),99.1% (inactive)
15,Nc1ncnc2c1ncn2[C@@H]1O[C@H](CO)[C@@H](O)[C@@H]1O,107% (inactive)
16,O=C1c2ccc(O)c(O)c2C(=O)c2c(O)ccc(O)c21,125% (inactive)
17,CC(C)CCCC(C)C1CCC2C3CC[C@H]4C[C@@H](O)CC[C@]4(C)C3CC[C@]12C (stereo not given in full),109% (inactive)
18,CC(=O)[C@@]1(O)CCC2C3CCC4=CC(=O)CC[C@]4(C)C3CC[C@@]21C (stereo not given in full),72.4% (inactive)
19,O=C(O)c1cc(=O)c2c(OCC(O)COc3cccc4oc(C(=O)O)cc(=O)c34)cccc2o1,115% (inactive)
20,COc1c(O)cc2c(-c3ccccc3)cc(=O)oc2c1OC,130% (inactive)
